According to PubChem BioAssay (NCATS):
Values joined by “and” are separate entries in the source; they are usually repeats but may differ in a detail not shown here. Equal values may be shown once. Results filed as inconclusive are left out. Active and inactive are the calls of the source. Unless noted, the call rests on the fitted dose curve.

Test system: not listed separately
Assay: Cell Viability - MRC5 (AID 434);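 further: potency means the concentration at half of the fitted maximal effect; cells exposed to compound for 40 hours at 37 °C; potency reflects cytotoxicity seen as loss of intracellular ATP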
Conditions: MRC5 lung fibroblast viability, qHTS
Procedure, shortened: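 ATP luminescence read-out (CellTiter-Glo, 20 min RT) after 40 hr, 37 °C compound exposure of 1500 MRC5 cells/well. Data normalized to DMSO (basal) and 100 uM tamoxifen (100% inhibition); AC50 from standard Hill equation.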

SMILES | Potency
O=C(O)COc1ccc(Cl)cc1Cl | > 92 µM (inactive)
ClC1=C(Cl)C2(Cl)C3C4C=CC(C4)C3C1(Cl)C2(Cl)Cl (stereo unspecified) | > 92 µM (inactive)
O=S1OCC2C(CO1)C1(Cl)C(Cl)=C(Cl)C2(Cl)C1(Cl)Cl (stereo unspecified) | > 92 µM (inactive)
c1ccc(N=Nc2ccccc2)cc1 | > 92 µM (inactive)
CNC(=O)O/N=C/C(C)(C)SC | > 92 µM (inactive)
CCNc1nc(Cl)nc(NC(C)C)n1 | > 92 µM (inactive)
C=CCc1ccc(OC)cc1 | > 92 µM (inactive)
ClC1=C(Cl)C2(Cl)C3C(Cl)C=CC3C1(Cl)C2(Cl)Cl (stereo unspecified) | > 92 µM (inactive)
ClC1=C(Cl)C2(Cl)C3C4CC(C5OC45)C3C1(Cl)C2(Cl)Cl (stereo unspecified) | > 92 µM (inactive)
ClC(Cl)=C(c1ccc(Cl)cc1)c1ccc(Cl)cc1 | > 92 µM (inactive)
C/C=C/c1ccc2c(c1)OCO2 | > 92 µM (inactive)
C=CCc1ccc2c(c1)OCO2 | > 92 µM (inactive)
COP(=S)(OC)Oc1ccc([N+](=O)[O-])cc1 | > 92 µM (inactive)

Test system: not listed separately
Assay: Cell Viability - SK-N-SH (AID 435);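 further: potency means the concentration at half of the fitted maximal effect; compound exposure lasted 40 h at 37 °C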
Conditions: SK-N-SH neuroblastoma cell viability qHTS
Procedure, shortened: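 SK-N-SH neuroblastoma cells (1500/well) treated 40 h at 37 °C in complete medium; viability read as cellular ATP by CellTiter-Glo luminescence. Normalized to DMSO and 100 uM tamoxifen; AC50 from Hill fits of qHTS concentration-response.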

SMILES | Potency
O=C(O)COc1ccc(Cl)cc1Cl | > 92 µM (inactive)
ClC1=C(Cl)C2(Cl)C3C4C=CC(C4)C3C1(Cl)C2(Cl)Cl (stereo unspecified) | > 92 µM (inactive)
O=S1OCC2C(CO1)C1(Cl)C(Cl)=C(Cl)C2(Cl)C1(Cl)Cl (stereo unspecified) | > 92 µM (inactive)
c1ccc(N=Nc2ccccc2)cc1 | > 92 µM (inactive)
CNC(=O)O/N=C/C(C)(C)SC | > 92 µM (inactive)
CCNc1nc(Cl)nc(NC(C)C)n1 | > 92 µM (inactive)
C=CCc1ccc(OC)cc1 | > 92 µM (inactive)
ClC1=C(Cl)C2(Cl)C3C4CC(C5OC45)C3C1(Cl)C2(Cl)Cl (stereo unspecified) | > 92 µM (inactive)
ClC(Cl)=C(c1ccc(Cl)cc1)c1ccc(Cl)cc1 | > 92 µM (inactive)
CCc1cccc(CC)c1N(COC)C(=O)CCl | > 92 µM (inactive)
C/C=C/c1ccc2c(c1)OCO2 | > 92 µM (inactive)
C=CCc1ccc2c(c1)OCO2 | > 92 µM (inactive)
COP(=S)(OC)Oc1ccc([N+](=O)[O-])cc1 | > 92 µM (inactive)

Test system: not listed separately
Assay: NFAT Signaling Pathway (AID 444; active means well fitted curve in either direction with a large enough effect, not every such curve was filed as active;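 further: carbachol stimulus at about its EC50 of 1 µM final; on the % scale 0 is the no-effect control and ±100 the full control effect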)
Conditions: Jurkat NFAT-bla M1, carbachol, beta-lactamase ratio, 5 h; at 7.69 µM (top of the series)
Procedure, shortened: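 Jurkat cells with NFAT-driven β-lactamase reporter and co-expressed M1 receptor, stimulated with carbachol (final 1 uM, ~EC50), compound titration, 5 h at 37 °C. CCF4 loaded 1 h at RT; 460/530 nm ratio gave %activity and AC50.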

SMILES | activity change, negative = inhibition
Cc1nc2cnc(N3CCNCC3)nc2n(C)c1=O | 5.09% (inactive)
C[N+]1([O-])[C@@H]2CC(OC(=O)[C@@H](CO)c3ccccc3)C[C@@H]1[C@H]1O[C@H]12 (stereo partly specified) | -78.2% (active)
CN1CC[C@@]2(CCCN(C(=O)c3ccco3)C2)C1 | -15.5% (inactive)
c1cc(CN2CCC3(CCNCC3)CC2)ccn1 | -8.56% (inactive)
c1ccc(N2CCC3(CCNCC3)CC2)cc1 | -12.2% (inactive)

Test system: not listed separately
Assay: Stat Signaling Pathway (AID 446; active means well fitted curve in either direction with a large enough effect, not every such curve was filed as active;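 further: ME-180 cervical cancer cells given 40 pM IL-6 alongside compound; SIE-controlled beta-lactamase reporter measured as 460/530 nm FRET emission ratio; on the % scale 0 is the no-effect control and ±100 the full control effect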)
Conditions: ME-180 (cervical carcinoma) SIE beta-lactamase reporter, IL-6 stimulated, 5 h; series mostly up to 17.2 µM; activity, negative = inhibition: at the top concentration
Procedure, shortened: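 Emission at 460 and 530 nm (excitation 405 nm) reports SIE-controlled beta-lactamase in ME-180 cells. Cells received compound with 40 pM IL-6 for 5 hrs at 37 C; data scaled between 300 pM IL-6 and 125 nM JAK-inhibitor controls.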

SMILES | activity, negative = inhibition | outcome
O=C(O)CNCP(=O)(O)O | 7.88% [at 7.69 µM] (inactive) | –
Cc1nc2cnc(N3CCNCC3)nc2n(C)c1=O | 6.03% [at 7.69 µM] (inactive) | –
C[N+]1([O-])[C@@H]2CC(OC(=O)[C@@H](CO)c3ccccc3)C[C@@H]1[C@H]1O[C@H]12 (stereo partly specified) | – | inactive
CC(C)NC(=O)N1CCC2(CCNCC2)CC1 | -4.54% [at 7.69 µM] (inactive) | –
CN1CC[C@@]2(CCCN(C(=O)c3ccco3)C2)C1 | 5.16% [at 7.69 µM] (inactive) | –
c1cc(CN2CCC3(CCNCC3)CC2)ccn1 | -3.54% [at 7.69 µM] (inactive) | –
CC(C)CN1CC2(CCN(C(=O)c3ccncc3)CC2)C1 | 4.06% [at 7.69 µM] (inactive) | –
CCNC[C@H](O)c1cccc(O)c1 | 13.2% (inactive) | –
N#Cc1ccc(CN2CC[C@@]3(CCCNC3)C2)cc1 | -2.31% [at 7.69 µM] (inactive) | –
N#Cc1ccc(CN2CCC3(CC2)CCN(C(=O)Oc2ccccc2)CC3)cc1 | -11.3% [at 7.69 µM] (inactive) | –
c1ccc(N2CCC3(CCNCC3)CC2)cc1 | -5.69% [at 7.69 µM] (inactive) | –
COc1ccc2c(c1O)-c1c(OC)c(OC)cc3c1[C@H](C2)N(C)CC3 | -4.25% (inactive) | –

Target: Glucocorticoid receptor (Homo sapiens) (UniProt P04150)
Sequence (P04150 whole entry, looked up): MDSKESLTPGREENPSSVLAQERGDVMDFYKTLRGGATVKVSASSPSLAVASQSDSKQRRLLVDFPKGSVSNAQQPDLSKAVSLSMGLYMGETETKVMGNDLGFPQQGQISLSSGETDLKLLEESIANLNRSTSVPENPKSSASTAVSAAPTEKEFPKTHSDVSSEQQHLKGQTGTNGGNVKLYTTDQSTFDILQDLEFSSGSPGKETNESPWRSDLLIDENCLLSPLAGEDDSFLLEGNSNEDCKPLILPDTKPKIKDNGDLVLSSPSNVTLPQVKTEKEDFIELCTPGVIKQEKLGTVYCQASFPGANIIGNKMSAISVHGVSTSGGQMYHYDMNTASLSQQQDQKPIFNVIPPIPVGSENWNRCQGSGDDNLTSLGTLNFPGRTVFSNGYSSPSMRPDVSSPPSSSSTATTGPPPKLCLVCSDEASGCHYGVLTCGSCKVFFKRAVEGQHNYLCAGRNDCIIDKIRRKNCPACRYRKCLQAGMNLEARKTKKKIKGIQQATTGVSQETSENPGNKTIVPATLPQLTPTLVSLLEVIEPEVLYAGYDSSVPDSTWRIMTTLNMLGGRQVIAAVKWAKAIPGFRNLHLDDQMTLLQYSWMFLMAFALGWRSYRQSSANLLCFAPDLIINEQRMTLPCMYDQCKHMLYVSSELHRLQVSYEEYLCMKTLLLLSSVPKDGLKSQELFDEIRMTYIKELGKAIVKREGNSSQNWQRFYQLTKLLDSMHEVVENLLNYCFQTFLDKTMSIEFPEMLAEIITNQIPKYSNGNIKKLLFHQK
Assay: GR-GFP Redistribution (AID 450;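 active means compounds whose dose series gives a full or clear partial fitted curve of increased nuclear translocation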; further: potency means the concentration at half of the fitted maximal effect)
Conditions: U2OS GR-GFP nuclear translocation, laser cytometry, 2 h

SMILES | Potency
O=C(O)CNCP(=O)(O)O | > 46 µM (inactive)
Cc1nc2cnc(N3CCNCC3)nc2n(C)c1=O | > 9.22 µM (inactive)
C[N+]1([O-])[C@@H]2CC(OC(=O)[C@@H](CO)c3ccccc3)C[C@@H]1[C@H]1O[C@H]12 (stereo partly specified) | > 20.6 µM (inactive) and > 46 µM (inactive)
CCNC[C@H](O)c1cccc(O)c1 | > 20.6 µM (inactive)
COc1ccc2c(c1O)-c1c(OC)c(OC)cc3c1[C@H](C2)N(C)CC3 | > 20.6 µM (inactive) and > 46 µM (inactive)

Target: Glucocorticoid receptor (Homo sapiens) (UniProt P04150)
Assay: GR-EFC Redistribution (AID 451); further: potency means the concentration at half of the fitted maximal effect
Conditions: CHO-K1 GR-EFC translocation, beta-gal luminescence, 2 h
Procedure, shortened: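 CHO-K1 cells expressing nuclear EA and GR-ED fragments of b-gal; compounds titrated up to 46 uM final, 2 h at 37 C. GR nuclear translocation read as complemented b-gal luminescence after 1 h RT detection.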

SMILES | Potency
O=C(O)CNCP(=O)(O)O | > 9.22 µM (inactive)
Cc1nc2cnc(N3CCNCC3)nc2n(C)c1=O | > 46 µM (inactive)
C[N+]1([O-])[C@@H]2CC(OC(=O)[C@@H](CO)c3ccccc3)C[C@@H]1[C@H]1O[C@H]12 (stereo partly specified) | > 20.6 µM (inactive) and > 9.22 µM (inactive)
CN1CC[C@@]2(CCCN(C(=O)c3ccco3)C2)C1 | > 46 µM (inactive)
c1cc(CN2CCC3(CCNCC3)CC2)ccn1 | > 46 µM (inactive)
CC(C)CN1CC2(CCN(C(=O)c3ccncc3)CC2)C1 | > 46 µM (inactive)
N#Cc1ccc(CN2CC[C@@]3(CCCNC3)C2)cc1 | > 46 µM (inactive)
COc1ccc2c(c1O)-c1c(OC)c(OC)cc3c1[C@H](C2)N(C)CC3 | > 20.6 µM (inactive) and > 46 µM (inactive)
